MBD2 inh: inhibitors of MBD2 binding to methylated DNA, primary screen, biochemical, TR-FRET, DNA-binding domain, human | Methyl-CpG-binding domain protein 2 (Homo sapiens), Q9UBB5 | 0.31% of 370,000 active | MBD2 binding to methylated oligonucleotide | inhibition, % at 4.4 µM; in the data active = inhibition above about 13%
LEDGF integ inh: blockers of LEDGF/p75-dependent integrase strand transfer – biochemical, TR-FRET, high throughput, primary screen. 0.64% of 370,000 active. TR-FRET IN-LEDGF/p75 DNA integration, Eu/Cy5. inhibition, % at 3.7 µM. AID 743269, 2014. HIV-1 integrase (with human LEDGF/p75);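 active = inhibition above the screen-wide mean plus 3 SD, cut at about 13% in these data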;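 also: signal is the Cy5 over europium emission ratio at 671 and 618 nm; 0% = plate median of compound wells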
PRMT1 FP inh: PRMT1 methyltransferase inhibitors, primary screen, biochemical, fluorescence polarization. Protein arginine N-methyltransferase 1 (Homo sapiens), Q99873. recombinant PRMT1, activity-based probe fluorescence polarization. inhibition, % at 2.79 µM. 1.3% of 370,000 active. AID 652257, 2013;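 active = inhibition above about 21% made by adding two undisclosed values, limit read from the data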
Target sequence (Q99873 whole entry, looked up): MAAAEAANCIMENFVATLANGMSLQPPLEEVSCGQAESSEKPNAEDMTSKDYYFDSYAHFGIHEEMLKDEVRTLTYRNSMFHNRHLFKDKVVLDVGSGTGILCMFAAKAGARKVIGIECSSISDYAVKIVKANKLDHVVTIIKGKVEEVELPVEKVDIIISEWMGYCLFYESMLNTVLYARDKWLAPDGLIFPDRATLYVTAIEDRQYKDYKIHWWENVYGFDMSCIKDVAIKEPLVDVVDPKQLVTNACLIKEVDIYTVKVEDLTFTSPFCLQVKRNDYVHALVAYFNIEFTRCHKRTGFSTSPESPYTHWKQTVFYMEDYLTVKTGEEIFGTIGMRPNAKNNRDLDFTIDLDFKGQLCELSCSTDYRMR
rCAG binder: binders of r(CAG) RNA repeats, primary screen, biochemical, fluorescence | r(CAG) RNA repeat, TO-PRO-1 dye displacement fluorescence | inhibition, % at 3 µM | 1.3% of 370,000 active | AID 651821, 2012;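 active = inhibition above the plate cutoff, the mean of all test compounds on that plate plus 3 SD, cut at about 35% in these data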;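 also: 0% = DMSO alone and 100% = 100 µM mitoxantrone as full dye displacement; higher means more dye released from RNA so lower well fluorescence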
ABHD5-PLIN5 inh: ABHD5-PLIN5 interaction inhibitors, primary screen, cell lysate, split luciferase complementation, luminescence | Split G. princeps luciferase complementation, 4 h | 0.78% of 360,000 active | inhibition, % at 4 µM | AID 602281, 2012;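 active = inhibition above the mean inhibition across every tested compound plus 3 SD, cut at about 22% in these data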;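 also: 0% = DMSO only wells and the 100% control is not disclosed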
UHRF1 MBD2 ctr: UHRF1 methylated DNA binding inhibitors, primary screen, counter-screen for MBD2 inhibitor project, biochemical, TR-FRET, human UHRF1, single concentration | UHRF1 binding to methylated oligo | AID 687016, 2013 | inhibition, % at 4.4 µM | E3 ubiquitin-protein ligase UHRF1 (Homo sapiens), Q96T88 | 0.75% of 370,000 active; in the data active = inhibition above about 21%;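 also: UHRF1 SRA domain binding a hemimethylated CpG hairpin DNA probe; 0% = median of test compound wells and 100% = reference inhibitor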
IN multimer act: HIV-1 IN multimer formation enhancers, counter-screen for LEDGF/p75 integration inhibitor project, biochemical, TR-FRET; shares compounds with LEDGF integ inh; TR-FRET HIV-1 integrase multimerization; activation, % at 7.7 µM; 17% of 2,000 active; in the data active = activation above about 8.9%
TRFRET interf: TR-FRET optical interference artefacts, confirmation, artefact control for LEDGF/p75-dependent integration inhibitor project, biochemical, HIV-1 IN multimerization | shares compounds with LEDGF integ inh | 2,000 tested, under 10 active | AID 1053135, 2014 | TR-FRET optical interference counterscreen | inhibition, % at 7.7 µM;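 active = inhibition above the mean over all tested compounds plus 3 SD, which no compound reached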;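 also: 0% = integrase with antibodies and DMSO and 100% = antibodies without integrase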
IN-LEDGF confirm: inhibitors of HIV-1 IN-LEDGF/p75 DNA integration, confirmation, biochemical, TR-FRET | 36% of 2,000 active | shares compounds with LEDGF integ inh | TR-FRET LEDGF/p75-dependent HIV-1 integration | inhibition, % at 3.7 µM | AID 1053136, 2014; in the data active = inhibition above about 14%
Active calls of the source: *; nt = not tested or not shown. This is a sample that favours compounds with a hit; in the whole collection about 4.1% have one here.

SMILES | MBD2 inh | LEDGF integ inh | PRMT1 FP inh | rCAG binder | ABHD5-PLIN5 inh | UHRF1 MBD2 ctr | IN multimer act | TRFRET interf | IN-LEDGF confirm
CCN(CC)c1ccc(N=Cc2cc(Br)ccc2O)cc1 | -7 | 24* | 22* | 7 | 7 | -4 | 6 | -23 | 7
CC(C)NC[C@@H](O)c1ccc(O)c(O)c1 | -7 | 16* | 15 | 8 | -15 | -2 | 4 | -21 | 21*
CC1NC(=O)NC1CCCCCC(=O)Nc1ccc(F)c(Cl)c1 (centres undefined) | -4 | 74* | -5 | -2 | -5 | -2 | 1 | -3 | 92*
O=C1CSC2(N1)C1CC3CC(C1)CC2C3 (centres undefined) | 4 | 0 | 3 | -4 | -6 | 2 | nt | nt | nt
O=C(Nc1scc(-c2ccc(Br)cc2)c1C(=O)O)c1ccccc1F | -2 | 0 | -6 | 25 | 1 | -2 | nt | nt | nt
CCOc1ccc(N=c2scc(-c3ccccc3)n2CCO)cc1 | 4 | 0 | 13 | -8 | -7 | 1 | nt | nt | nt
COC(=O)C(C)N(C(=O)c1cccc2ccccc12)c1c(C)cccc1C (centres undefined) | 3 | 78* | -4 | -5 | -1 | -1 | 2 | -6 | 1
Cc1csc(NC(=O)CSc2nnc(-c3cc(C)on3)o2)n1 | -1 | 6 | 18 | 4 | -5 | -2 | nt | nt | nt
CCN(CC)CCOC(=O)/C=C/c1ccccc1 | -6 | 3 | -4 | -2 | -4 | 3 | nt | nt | nt
O=Cc1coc2ccc3ccccc3c2c1=O | 0 | 16* | 0 | 6 | 12 | 2 | 0 | 0 | 54*
COC(=O)[C@]12C[C@H](CC(=O)NCc3cccc4ccccc34)C(=O)N(Cc3ccccc3)C1=C[C@H](C(C)C)O[C@@H]2C1CC1 | 3 | -1 | 0 | 6 | nt | 0 | nt | nt | nt
O=C(NC1CCCC1)C(c1cccnc1)N(Cc1ccc(F)cc1)C(=O)c1csnn1 (centres undefined) | 1 | 21* | -1 | -1 | -1 | 0 | 0 | -2 | -6
COc1cccc(CN(C)C(=O)[C@@H](Cc2ccccc2)NC(=O)[C@H]2O[C@@H](n3ccc(=O)[nH]c3=O)[C@H](O)[C@@H]2O)c1 | -3 | 5 | 1 | 1 | nt | 0 | nt | nt | nt
CCOC(=O)C1=CCN(S(=O)(=O)c2ccc(Cl)cc2)C1c1cccc(F)c1 (centres undefined) | 1 | 0 | 3 | 1 | nt | -1 | nt | nt | nt
O=C1C(Nc2ccccc2)=C(N2CCCCC2)C(=O)c2ccccc21 | 0 | 22* | 4 | 1 | -35 | 8 | -1 | 2 | 34*
Cc1nnc(N/N=C/c2ccc([N+](=O)[O-])cc2)n1N | -2 | 79* | 10 | 1 | -36 | 19 | 1 | -4 | -3
O=S(=O)(c1ccccc1)c1nc(-c2ccccc2)oc1NCc1cccnc1 | 6 | -2 | -4 | -2 | 11 | -1 | nt | nt | nt
Cc1ccc(NC(=O)c2ccc(CS(=O)(=O)Cc3ccccc3C)o2)cc1C | 8 | -2 | 7 | 11 | nt | 0 | nt | nt | nt
O=C(/C=C/c1ccco1)Nc1nc(-c2ccccn2)cs1 | 3 | 16* | 23* | 17 | 12 | 4 | 3 | -14 | 16*
Cc1nn(-c2ccccc2)c2sc(C(=O)N3CCN(C(c4ccccc4)c4ccc(Cl)cc4)CC3)cc12 (centres undefined) | 4 | -1 | 7 | 10 | nt | -1 | nt | nt | nt
CC(C)(C)c1ccc(/C=C/C(=O)Nc2cccnc2)cc1 | 2 | -2 | 5 | -1 | -6 | -2 | nt | nt | nt
COC(=O)[C@]12C[C@H](CC(=O)NCc3cccc(C(F)(F)F)c3)C(=O)N(Cc3ccccc3)C1=C[C@H](C1CCCC1)O[C@@H]2C | 0 | -1 | 3 | 2 | nt | 0 | nt | nt | nt
C=CCOc1cccc(C(=O)N2CCCC(CCC(=O)NCc3ccccc3F)C2)c1 (centres undefined) | 2 | 1 | -1 | -8 | -4 | -2 | nt | nt | nt
COC(=O)[C@]12C[C@H](CC(=O)N3CCOCC3)C(=O)N(Cc3cccc4ccccc34)C1=C[C@H](COCc1ccccc1)O[C@@H]2C | -5 | 3 | -1 | 7 | nt | -3 | nt | nt | nt
C[C@@H]1COc2cccc(N3CCCC3)c2S(=O)(=O)N1 | 0 | -2 | 0 | 2 | nt | -2 | nt | nt | nt
SMILES | MBD2 inh | LEDGF integ inh | PRMT1 FP inh | rCAG binder | ABHD5-PLIN5 inh | UHRF1 MBD2 ctr | IN multimer act | TRFRET interf | IN-LEDGF confirm
Cc1cc(NC(=O)CSc2nc(C3CC3)nc3sc(C)c(C)c23)no1 | -2 | 17* | 0 | 0 | -12 | 1 | 16* | -55 | -8
Cc1ccc(NC(=O)CCc2ccccc2)cc1C | -1 | 72* | 2 | 1 | -5 | -3 | 0 | 2 | -1
COc1c(-c2ccc(O)c(O)c2)oc2cc(O)cc(O)c2c1=O | -2 | 16* | 1 | 9 | 4 | -1 | 9.3* | -33 | 72*
O=C1C=C(c2ccc(-c3ccccc3)cc2)C[C@@H](c2ccc(F)cc2)C1 | -7 | 0 | -7 | 0 | -5 | -1 | nt | nt | nt
O=C1C=C(Nc2ccccc2O)c2ccccc2C1=O | -29 | 28* | 12 | -6 | -18 | -8 | 19* | -66 | 37*
Cc1nc(NCCCn2ccnc2)c2ccccc2n1 | -6 | 71* | 2 | -2 | 5 | 2 | -1 | 3 | 0
O=C(NC1CC1)c1sc2cc(F)ccc2c1Cl | -1 | 21* | -5 | 2 | 8 | -1 | 0 | -1 | 2
CN(C)c1ccc(N2C(=O)CSC2=S)cc1 | 1 | 21* | 23* | 16 | -22 | 0 | 2 | -12 | 6
